The values that follow come from PubChem BioAssay AID1851 (National Center for Advancing Translational Sciences (NCATS), 2009).

Out of some 16,000 compounds screened, about 5,100 (32%) were called active. Not shown: some 25% with an inconclusive outcome. Calls come from the whole dose curve; as a rule, active = well fitted curve in the direction sought with a large enough effect; inconclusive = small, poorly fitted or top-dose-only effect, or effect the other way; inactive = no such curve, though single readings can be large or run the other way. Some of the results follow.

By AC50 is commonly meant the midpoint of the concentration-response curve, whichever way the signal moves.
% is set by controls: 0 for no effect and ±100 for the full control effect.

Cytochrome P450 3A4 (Homo sapiens), sequence (P08684 whole entry, looked up): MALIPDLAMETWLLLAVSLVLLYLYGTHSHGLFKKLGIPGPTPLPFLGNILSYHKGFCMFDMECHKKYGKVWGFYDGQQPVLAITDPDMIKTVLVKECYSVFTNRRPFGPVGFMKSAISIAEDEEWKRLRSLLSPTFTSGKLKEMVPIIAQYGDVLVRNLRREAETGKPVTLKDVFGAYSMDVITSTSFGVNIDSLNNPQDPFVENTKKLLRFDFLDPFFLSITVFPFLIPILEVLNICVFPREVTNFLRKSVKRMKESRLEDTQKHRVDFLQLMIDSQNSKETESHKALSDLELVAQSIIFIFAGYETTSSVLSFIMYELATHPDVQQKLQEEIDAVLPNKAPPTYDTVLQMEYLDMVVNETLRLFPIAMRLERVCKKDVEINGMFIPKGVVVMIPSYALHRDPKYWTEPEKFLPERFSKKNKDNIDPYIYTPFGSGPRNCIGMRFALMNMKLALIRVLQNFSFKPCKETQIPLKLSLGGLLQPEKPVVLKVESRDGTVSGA

The test has as its target Cytochrome P450 3A4 (Homo sapiens) (UniProt P08684). Briefly: Cytochrome panel assay with activity outcomes. Conditions: recombinant CYP, pro-luciferin dealkylation, luminescence, p450-cyp3a4; series mostly up to 57.1 µM; activity, negative = inhibition: at the top concentration.
Take `Brc1ccc(-c2csc(N3CCC(c4ccccc4)C3)n2)cc1` (stereo not drawn): the “activity, negative = inhibition” value is -2.89% (inactive).
Turning to `O=C(COc1ccc(-c2ccccc2)cc1)N/N=C/c1ccccc1Br`, the AC50 was 14.1 µM (active).
In the case of `CO[C@@H]1/C=C\O[C@@]2(C)Oc3c(C)c(O)c4c(c3C2=O)C(=N[C@H]2CC[C@H](O)O[C@@H]2C)C=C(NC(=O)/C(C)=C\C(=O)[C@@H]2C[C@@H]2[C@@H](O)[C@H](C)[C@@H](O)[C@H](C)[C@H](OC(C)=O)[C@@H]1C)C4=O`, the AC50 is 1.26 µM (active).
For `COc1cc(/C=C/C(=O)O)cc(S(=O)(=O)NCCCO)c1OC`, the activity, negative = inhibition was -24.1% [at 11.4 µM] (inactive).
Same read-out and setting: the result for `COCC(=O)N(C)c1nnc(-c2ccc([N+](=O)[O-])cc2)s1` reads -5.26% [at 2.29 µM] (inactive).
`Cc1ccccc1OCC(O)Cn1c(NCc2ccccc2)nc2c1c(=O)[nH]c(=O)n2C` (stereo not drawn): the AC50 was 11.2 µM (active).
Regarding `Cc1ncn(-c2ccccc2O)c1C`, the activity, negative = inhibition was -10.7% [at 11.4 µM] (inactive).
For the molecule `Cc1ccc(-c2cccc(OC(=O)c3ccccc3F)c2)cc1`, the “activity, negative = inhibition” value was -10.7% (inactive).
Regarding `COc1ccc2c(c1OC)C(=O)OC2Nc1ncccc1C` (stereo not drawn), the activity, negative = inhibition is -2.44% [at 2.29 µM] (inactive).
In the case of `O=C(/C=C/c1cccc([N+](=O)[O-])c1)NCCN1CCOCC1`, the “activity, negative = inhibition” value is -20.8% (inactive).
With `COC(=O)[C@@]1(Cc2ccccc2)[C@H]2c3cc(C(=O)N(C)C)n(Cc4ccsc4Br)c3C[C@H]2CN1C(=O)c1ccccc1`, the concentration at half-maximal activity (AC50) is 1.58 µM (active).
In the case of `NC(=O)C1(N2CCCCC2)CCN(C(=O)c2ccc(-n3cnnn3)cc2)CC1`, the “activity, negative = inhibition” value was -3.2% (inactive).
Consider `CC(=O)Nc1ccc(S(=O)(=O)NCC2CCC(C(=O)NCCC(C)C)CC2)cc1` (stereo not drawn), for which the AC50 is 17.8 µM (active).
On to `Cc1ccccc1C(=O)N/N=C/c1ccncc1`, for which the AC50 is 7.08 µM (active).
For the molecule `Cc1cccc(NCCNc2cccc(C)c2)c1`, the AC50 was 25.1 µM (active).
On the same count and under the same terms, under `COC(=O)C1=C(C)NC2=C(C(=O)CCC2)C1c1cn(Cc2ccc(Cl)cc2Cl)nc1-c1ccccc1` (stereo not drawn) stands 2.51 µM (active).
With `COCCn1c(=O)c(-c2cccc(C#N)c2)nc2cnc(Oc3ccc(OC)cc3)nc21`, the half-maximal activity concentration (AC50) is 2.51 µM (active).
As to `CCn1c(CC(=O)Nc2ccc(C)cc2)nnc1SCC(=O)Nc1nc(C)cs1`, the AC50 was 7.94 µM (active).
On to `CC(C)CC(c1nnnn1C(C)C)N1CCN(c2ccccc2)CC1` (stereo not drawn), for which the concentration at half-maximal activity (AC50) was 3.98 µM (active).
For the molecule `Cc1nc(NC(=O)c2ccccc2)sc1-c1csc(Nc2ccc(Cl)cc2)n1`, the “activity, negative = inhibition” value was 3.11% [at 2.29 µM] (inactive).
The same measure, in the same setting: under `O=c1c(-c2ccc(F)cc2)nc2cncnc2n1C1CC1` stands -29.9% (inactive); under `O=C(O)CCC(=O)Nc1ccc2ccccc2c1`, -3.97% [at 11.4 µM] (inactive).
On to `C=CCn1c(=O)c2c(nc(-c3ccc(S(=O)(=O)O)cc3)n2C)n(C)c1=O`, for which the “activity, negative = inhibition” value is 2.84% (inactive).
Take `c1ccc(CNc2ncncc2-c2ccoc2)cc1`: the AC50 was 2 µM (active).
`CN(C)c1ncc2ncc(=O)n(C)c2n1`: the “activity, negative = inhibition” value is -19.6% (inactive).
For the molecule `CCn1c(SCC(=O)N2CCOCC2)nc2oc3c(Cl)cc(Cl)cc3c(=O)c2c1=O`, the concentration at half-maximal activity (AC50) is 11.2 µM (active).
`COCCNC(=O)CCn1c(=O)oc2ccccc21`: the “activity, negative = inhibition” value is -1.1% (inactive).
With `CCc1nc(SCC(=O)NNC(=O)C2CCCCC2)c2ccccc2n1`, the “activity, negative = inhibition” value is 12.1% (inactive).
As for `C#C[C@H](N)CCC(=O)O`, the “activity, negative = inhibition” value is -4.49% (inactive).
The same measure, in the same setting: the result for `NC(=O)CC(c1ccccc1)c1ccco1` (stereo not drawn) reads -3.81% (inactive); that for `CC(=O)OCc1c(C(F)(F)F)nn(C)c1Sc1ccccc1`, -22.5% (inactive); that for `CN1CCN(c2ncc3nc(-c4cc(F)cc(F)c4)c(=O)n(C)c3n2)CC1`, 6.8% (inactive).
Turning to `Brc1[nH]nc2ccccc12`, the AC50 result is “inactive”.
Consider `C/C(CCC(=O)OC[C@@H]1O[C@H](C#Cc2ccccc2)C=C[C@@H]1Oc1ccc(C)cc1)=N/O[C@@H](C)CN1CCCCc2nc(C)c(C)cc21`, for which the concentration at half-maximal activity (AC50) is 3.16 µM (active).
For `CN1CCN(c2nc(-c3ccccc3)cc(C(F)(F)F)n2)CC1`, the “activity, negative = inhibition” value was -3.68% (inactive).
`CN1CCN(c2nc3cc(C(F)(F)F)ccc3n3cccc23)CC1`: the “activity, negative = inhibition” value was -28% (inactive).
For `CCn1c(=O)cc(SCC(=O)Nc2cc(OC)c(OC)c(OC)c2)c2ccccc21`, the AC50 is 5.01 µM (active).
On the same count and under the same terms, under `C#CCN1C(C)=C(C(=O)OC)[C@@H](c2cccc([N+](=O)[O-])c2)C(C(=O)OCC)=C1C` stands 3.16 µM (active).
For the molecule `COc1cc2c(C(=O)NCc3ccc(C)o3)cn(CC(C)C)c(=O)c2cc1OC`, the “activity, negative = inhibition” value was -15.9% [at 2.29 µM] (inactive).
Take `Cc1[nH]c(N)nc(=S)c1CCC(=O)O`: the “activity, negative = inhibition” value is -2.07% [at 11.4 µM] (inactive).
The same measure, in the same setting: under `Cc1cc(C(=O)NCc2ccccc2)no1` stands -13.3% (inactive); under `COCC(C)NCc1cccc(C)c1` (stereo not drawn), 1.77% (inactive).
Consider `C[N+](C)(C)c1nc(N)nc2c1ncn2[C@H]1O[C@@H](CO)[C@@H](O)[C@H]1O`, for which the activity, negative = inhibition is 16.1% [at 11.4 µM] (inactive).
Still for that read-out and setting: under `C[C@@H]1/C=C\CC(=O)OC[C@H]2O[C@@H](C=C[C@@H]2O)[C@H](C)/C=C\CC(=O)OC[C@H]2O[C@H]1C=C[C@@H]2O` stands -21.3% [at 11.4 µM] (inactive); under `Cc1cc(CC(=O)O)n(C)c1C(=O)c1ccc(Cl)cc1`, -11.7% [at 25.6 µM] (inactive).
As for `Cc1ccccc1/C=C\C1=NCCN1`, the “activity, negative = inhibition” value was -6.57% (inactive).
In the case of `NC(=S)Nc1ccc(Oc2ccc(NC(N)=S)cc2)cc1`, the AC50 is 4.47 µM (active).
Regarding `O=C(COC(=O)c1cccc(S(=O)(=O)N2CCN(c3ccccc3)CC2)c1)NCc1ccco1`, the concentration at half-maximal activity (AC50) was 12.6 µM (active).
